# PubChem BioAssay (NCATS)
# Unmarked numbers belong to inactive results. Records with an inconclusive call do not appear. Where a call stands in place of a potency, no number is given. The source made the active and inactive calls. Calls come from the whole dose curve; as a rule, active = well fitted curve in the direction sought with a large enough effect; inconclusive = small, poorly fitted or top-dose-only effect, or another doubt; inactive = no such curve, though single readings can be large; an effect the other way counts as inactive or inconclusive. Where a SMILES comes first, the peptide text is derived from it. [ ]: non-standard residue; d: D form. PhLac = O=C(O)[CH](O)Cc1ccccc1; NMeV = CN[CH](C(=O)O)C(C)C
# Legend:
# [1] = target: Glutathione peroxidase 1 (Homo sapiens) (UniProt P07203); test: Primary qHTS Assay for Inhibitors of Recombinant Selenoprotein Glutathione Peroxidase 1 (GPX1) (AID 1845191); note: nearly all actives have a fitted effect of over 65% in size
# Glutathione peroxidase 1 (Homo sapiens), sequence (P07203 whole entry, looked up): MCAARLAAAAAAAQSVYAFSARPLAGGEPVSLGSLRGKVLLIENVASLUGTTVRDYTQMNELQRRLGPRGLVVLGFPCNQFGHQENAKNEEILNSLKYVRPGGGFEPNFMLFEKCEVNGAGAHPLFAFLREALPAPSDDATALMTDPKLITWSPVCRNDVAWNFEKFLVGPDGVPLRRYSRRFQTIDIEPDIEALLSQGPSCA
# Method in brief: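 10 nM GPX1 + cpd, 30 min RT; start w/ 1 mM GSH, 0.5 mM cumene hydroperoxide, 0.5 mM NADPH, 100 nM GR, 0.01% BSA; buffer 50 mM Tris-HCl pH 7.5, 2 mM EDTA, 150 mM NaCl; Fl 340/450, 0 & 15 min.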
# [2] = target: Phospholipid hydroperoxide glutathione peroxidase GPX4 (Homo sapiens) (UniProt P36969); test: Primary qHTS Assay for Inhibitors of Recombinant Selenoprotein Glutathione Peroxidase 4 (GPX4) (AID 1845192); note: nearly all actives have a fitted effect of over 65% in size
# Phospholipid hydroperoxide glutathione peroxidase GPX4 (Homo sapiens), sequence (P36969 whole entry, looked up): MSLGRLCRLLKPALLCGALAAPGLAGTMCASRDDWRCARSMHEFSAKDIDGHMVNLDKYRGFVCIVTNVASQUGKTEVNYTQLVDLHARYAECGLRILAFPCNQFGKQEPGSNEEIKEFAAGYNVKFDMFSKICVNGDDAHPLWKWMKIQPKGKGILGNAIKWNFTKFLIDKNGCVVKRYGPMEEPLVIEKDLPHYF
# Method in brief: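 NADPH consumption, followed by fluorescence at 340/450 nm between 0 and 15 min, reports GPX4 activity via coupled glutathione reductase (100 nM). Enzyme 200 nM was pre-exposed to compound 30 min; 0.5 mM cumene hydroperoxide and 1 mM GSH served as substrates.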
# [3] = target: Luciferin 4-monooxygenase (Photinus pyralis) (UniProt P08659); test: Primary firefly luciferase (FLuc) qHTS assay for identification of artifact compounds. (AID 1845220); note: nearly all actives have a fitted effect of over 60% in size
# Method in brief: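 Cell-free, 1536-well qHTS. Buffer pH 7.6 with 0.01% Tween-20 and 0.05% BSA; 10 uM D-luciferin, 10 uM ATP; 10 nM P. pyralis luciferase; luminescence after 5 min.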
# [4] = Primary fluorescence-based thiol-reactive (MSTI) qHTS assay for identification of artifact compounds. (AID 1845221); note: nearly all actives have a fitted effect of over 65% in size; note: potency is the fitted concentration of half-maximal effect;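 for activity change, negative = thiol reactive: series mostly up to about 54 µM; thiol-reactive compounds lower the probe fluorescence signal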
# Method in brief: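 First, 4 uM MSTI in 2% DMSO/PBS pH 7.4 was dispensed; next, compounds were added; then plates sat 1 h at room temperature without light. Finally, emission at 598 nm was recorded.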
# [5] = tested on: Nanoluciferase (engineered Oplophorus gracilirostris luciferase); test: Primary Nanoluciferase (NLuc) qHTS assay for identification of artifact compounds. (AID 1845222); note: series mostly up to about 54 µM
# Method in brief: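 Compounds are pinned into diluted (1:55) conditioned medium of NLuc-expressing S16 cells and held 15 min at room temperature protected from light. Nano-Glo substrate follows, and luminescence is read 5 min later.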
SMILES,Potency [1],Potency [2],Potency [3],Potency [4],Potency [5],outcome [1],outcome [2],outcome [3],"activity change, negative = thiol reactive [4]","activity, negative = inhibition [5]"
C=C1CCC2C(C)(CO[C@@H]3O[C@H](CO)[C@@H](O)[C@H](O)[C@H]3O)C(O)CCC2(C)C1C(=O)CC1=CCOC1=O (stereo not given in full),inactive,inactive,inactive,10.3 µM (active),inactive,–,–,–,–,–
COC1CC(=O)C23C(=O)NC(CC(C)C)C2C(C)C(C)=CC3/C=C(\C)CCC1O (stereo not given),inactive,inactive,inactive,inactive,inactive,–,–,–,–,–
C[C@H](NCc1ccc(OCc2ccccc2F)cc1)C(N)=O,inactive,inactive,inactive,inactive,inactive,–,–,–,–,–
CCOC(=O)c1ccc(N(C)c2csc(-c3ccccc3)n2)cc1,inactive,inactive,inactive,inactive,inactive,–,–,–,–,–
CC(C)C(C(=O)N1CCCC1C(=O)O)N(C)C(=O)C(O)Cc1ccccc1 (stereo not given) (H-[PhLac]-[NMeV]-Pro-OH; configuration not given here),inactive,inactive,inactive,inactive,inactive,–,–,–,–,–
C=CC(C)(O)CC/C=C(\C)C(=O)OCC1OC(OC2CCC3(C)C(CCC4(C)C3CC=C3C5CC(C)(C)C(O)CC5(C(=O)O)CCC34C)C2(C)C)C(O)C(OC2OC(CO)C(O)C(OC3OC(CO)C(O)C(OC4OC(COC5OC(CO)C(O)C(O)C5O)C(O)C(O)C4O)C3O)C2O)C1O (stereo not given),–,–,–,–,–,inactive [at 9.52 µM],inactive [at 9.73 µM],inactive [at 11.6 µM],67.6% [at 11.5 µM],4.87% [at 11.6 µM]
C/C=C/C1=CC2=C(CO1)C(=O)[C@](C)(O)[C@H](OC(=O)c1c(O)cc(OC)c(O)c1C)C2,inactive,inactive,inactive,1.03 µM (active),inactive,–,–,–,–,–
O=C(/C=C/c1ccc(O)cc1)OC[C@]12O[C@H]1[C@@H](O)[C@@H]1C=CO[C@@H](O[C@@H]3O[C@H](CO)[C@@H](O)[C@H](O)[C@H]3O)[C@@H]12,inactive,inactive,inactive,inactive,inactive,–,–,–,–,–
CCN(c1cc(C#CCN2CCOCC2)cc(C(=O)NCc2c(C)cc(C)[nH]c2=O)c1C)C1CCC(N(C)CCOC)CC1 (stereo not given),inactive,inactive,inactive,inactive,inactive,–,–,–,–,–
CN1CCC(c2c[nH]c3ccc(NC(=O)c4ccc(F)cc4)cc23)CC1,inactive,inactive,inactive,inactive,inactive,–,–,–,–,–
C/C=C/C1=CC2=CC(=O)C(C)(O)C(OC(=O)c3c(C)cc(O)cc3O)C2CO1 (stereo not given),inactive,inactive,inactive,inactive,inactive,–,–,–,–,–
